Assay outcomes: PubChem BioAssay, National Center for Advancing Translational Sciences (NCATS)
In the library only some 9.5% were active in any assay of this set; here they are far more common.
ALDH1A1 block = qHTS Assay for Inhibitors of Aldehyde Dehydrogenase 1 (ALDH1A1). Aldehyde dehydrogenase 1A1 (Homo sapiens), P00352. Purified ALDH1A1, NADH fluorescence, propionaldehyde substrate. Potency, µM (highest dose often 75.3 µM), most hits filed as inhibitors. 220,000 compounds, 7.3% hits. AID 1030, 2008; active = well fitted inhibition curve with a large enough effect, not every such curve was filed as active; inconclusive = small, poorly fitted or top-dose-only effect, or another doubt; inactive = no such curve, though single readings can be large or run the other way
HPGD inh = qHTS Assay for Inhibitors of HPGD (15-Hydroxyprostaglandin Dehydrogenase); 15-hydroxyprostaglandin dehydrogenase [NAD(+)] (Homo sapiens), P15428; purified HPGD, NADH fluorescence kinetic, PGE2 substrate; Potency, µM, hits mostly inhibitors; 150,000 compounds, 4.3% hits; active = well fitted inhibition curve with a large enough effect, not every such curve was filed as active; inconclusive = small, poorly fitted or top-dose-only effect, or another doubt; inactive = no such curve, though single readings can be large or run the other way
Target sequence (P15428 whole entry, looked up): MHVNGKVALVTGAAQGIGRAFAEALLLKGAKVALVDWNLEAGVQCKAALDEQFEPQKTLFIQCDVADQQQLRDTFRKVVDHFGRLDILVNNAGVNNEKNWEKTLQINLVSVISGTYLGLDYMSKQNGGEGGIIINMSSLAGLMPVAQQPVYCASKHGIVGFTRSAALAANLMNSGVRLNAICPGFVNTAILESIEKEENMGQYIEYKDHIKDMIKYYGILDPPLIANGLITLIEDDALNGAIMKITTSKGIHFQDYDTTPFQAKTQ
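NADH formation kinetics: reaction with 30 uM PGE2 and 1 mM NAD+ (final), 20 nM enzyme, Tris-HCl pH 8 with Tween 20, after 15 min compound preincubation at room temperature. Fluorescence change, last versus first of five reads.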
Tau fluor counter = Counterscreen qHTS for Inhibitors of Tau Fibril Formation, Fluorescence Polarization | tau K18 P301L Alexa594 fluorescence, heparin fibrillization | Potency, µM (doses to about 57.7 µM) | 280,000 compounds, 0.93% hits; note: nearly all actives have a fitted effect of over 55% in size
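Human tau K18 P301L (15 uM unlabeled, 0.24 uM Alexa 594-labeled) in 100 mM sodium acetate pH 7 with 20 uM heparin, 6 hr at 37 C. ThT 30 uM added, 1 hr ambient; Alexa 594 FP and total fluorescence read at 555/632 nm.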
Tau fibril FP = qHTS for Inhibitors of Tau Fibril Formation, Fluorescence Polarization; Microtubule-associated protein tau (Homo sapiens), P10636; K18 P301L tau heparin fibrillization, Alexa594 FP, 6 h; Potency, µM (titrated, usually from 57.7 µM), hits mostly inhibitors; 280,000 compounds, 0.39% hits; AID 1468, 2008; note: nearly all actives have a fitted effect of over 55% in size
Target sequence (P10636 561-689 P618L limits assumed): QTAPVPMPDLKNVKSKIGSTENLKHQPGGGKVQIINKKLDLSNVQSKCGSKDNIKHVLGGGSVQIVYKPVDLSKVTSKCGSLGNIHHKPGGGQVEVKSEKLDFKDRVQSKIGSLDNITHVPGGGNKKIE
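Human tau K18 […] P301L fragment, 15 uM unlabeled plus 0.24 uM Alexa 594-labeled tau (final), with compound and 20 uM heparin in 100 mM sodium acetate pH 7; 6 hr at 37 C, then Alexa 594 FP read.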
Tau fibril ThT = qHTS for Inhibitors of Tau Fibril Formation, Thioflavin T Binding. Microtubule-associated protein tau (Homo sapiens), P10636. recombinant tau K18 P301L, heparin-induced fibrillization, ThT fluorescence. Potency, µM (highest dose often 57.4 µM), actives largely listed as inhibitors. 270,000 compounds, 2.1% hits; note: nearly all actives have a fitted effect of over 55% in size
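ThT emission at 510 nm, taken 1 hr after adding 30 uM dye, quantifies aggregates formed when 20 uM heparin acts on human tau K18 P301L for 6 hr at 37 C.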
NPSR antagonist = qHTS Assay for Antagonists of the Neuropeptide S Receptor: cAMP Signal Transduction; 220,000 compounds, 1% hits; Q6W5P4; CHO-NPSR cells, cAMP TR-FRET, antagonist mode; Potency, µM (series often up to 38.3 µM), hits mostly inhibitors; note: nearly all actives have a fitted effect of over 50% in size
Of the large screens only hits and unclear results are named; the others gave an inactive call; [ ] = dose if it differs, or a comment. Unless noted, calls come from the whole dose curve; as a rule, active = well fitted curve in the direction sought with a large enough effect; inconclusive = small, poorly fitted or top-dose-only effect, or another doubt; inactive = no such curve, though single readings can be large; an effect the other way counts as inactive or inconclusive.

CC(C)n1c(O)c(N=Nc2ccc(Cl)c(C(=O)O)c2)c2ccccc21	Tau fibril ThT 16µM (no result: ALDH1A1 block, HPGD inh)
Cc1ccc(N2C(=O)C3C4C=CC(CNC(=S)N5CCN(c6ccccn6)CC5)(O4)C3C2=O)cc1 (stereo unspecified)	ALDH1A1 block inconclusive, Tau fibril ThT inconclusive, NPSR antagonist inconclusive (no result: HPGD inh)
COc1cc2c(cc1OC)C(CSc1ccccc1C(=O)O)=NC(C)(C)C2	ALDH1A1 block inconclusive, Tau fibril ThT inconclusive (no result: HPGD inh)
O=C(CSc1nnc(-c2cccnc2)n1Cc1ccco1)c1ccc2ccccc2c1	ALDH1A1 block inconclusive, Tau fibril ThT inconclusive
c1ccc(-c2nn3c(Cn4nnc5ccccc54)nnc3s2)cc1	ALDH1A1 block 3.16µM, HPGD inh 10µM
Cc1[nH]c(C(=O)N/N=C/c2ccc(C(=O)O)cc2)c(C)c1C(=O)N/N=C/c1ccc(C(=O)O)cc1	none
O=C(O)C[C@H](Cc1ccc2c(c1)OCO2)C(=O)O	none (no result: Tau fluor counter, Tau fibril FP, Tau fibril ThT, NPSR antagonist)
Nc1nc(SCC(=O)c2cc3ccccc3o2)n[nH]1	none (no result: HPGD inh)
COc1ccc(C(=O)NNC(=O)CCn2nnc(-c3ccc(Cl)cc3)n2)cc1OC	none (no result: HPGD inh)
Nc1nc(SCc2ccc([N+](=O)[O-])cc2)c2ncn([C@@H]3O[C@H](CO)[C@@H](O)[C@H]3O)c2n1	none (no result: HPGD inh, NPSR antagonist)
COc1ncnc2c1NC1=C(S2)C(=NCCC(=O)O)CC(C)(C)C1	ALDH1A1 block 5.01µM (no result: HPGD inh)
NCCC[C@@H](CC(=O)N[C@@H]1CCCC[C@H]1C(=O)N[C@H](CC(=O)N[C@@H](CCC(=O)O)CC(=O)O)Cc1ccccc1)NC(=O)C[C@H](CO)NC(=O)[C@@H]1CCCC[C@H]1N	none (no result: NPSR antagonist)
C=CCOC(=O)C1=C(C)NC(SCC(=O)N(CC)CC)=C(C#N)C1c1ccco1 (stereo unspecified)	ALDH1A1 block inconclusive, HPGD inh 17.8µM
Nc1nc(SCc2ccc([N+](=O)[O-])cc2)c2ncn([C@@H]3O[C@H](CO)[C@H](O)[C@H]3O)c2n1	HPGD inh 25µM
Cc1cc(=O)[nH]n(CCO)c1=O	none (no result: HPGD inh)
COc1ccc(-c2csc(-c3nc(-c4ccc(Br)s4)cs3)n2)cc1F	none (no result: ALDH1A1 block, HPGD inh, NPSR antagonist)
CC(C)c1cc[n+](-c2nc([O-])sc2C=O)cc1	ALDH1A1 block inconclusive, Tau fibril ThT 35µM
CS/C(=C\[N+](=O)[O-])Nc1ccc(F)cc1	ALDH1A1 block 16µM, Tau fibril ThT inconclusive
O=C(Nc1nc(-c2ccccn2)cs1)c1ccc([N+](=O)[O-])o1	Tau fluor counter inconclusive, Tau fibril FP inconclusive, Tau fibril ThT 13µM (no result: ALDH1A1 block, HPGD inh)
C=CCOC(=O)C1=C(C)NC(=S)NC1/C=C/c1ccccc1 (stereo unspecified)	ALDH1A1 block 0.0447µM
CCOc1ccc(C(C)=O)cc1CSc1nnc(-c2ccoc2C)n1N	ALDH1A1 block 22µM, HPGD inh 14µM
Cc1cc(C(F)(F)F)n(-c2nc(C(=O)NN)cs2)n1	ALDH1A1 block 2.24µM, Tau fibril ThT inconclusive (no result: HPGD inh)
CCCCN(CCCNC(=O)c1c(C)cc(=O)oc1C)c1ccccc1	ALDH1A1 block 22µM, Tau fibril ThT inconclusive
Cn1c(-c2ccc(-c3ccccc3)cc2)c[nH]c1=S	none (no result: HPGD inh)
Oc1ccc(CNc2ccc(F)cc2)c2cccnc12	ALDH1A1 block 8.9µM, Tau fibril ThT inconclusive
CCCCOC(=O)c1ccc(NC(=O)Nc2ccc(OC)c(OC)c2)cc1	Tau fluor counter 6.3µM[quencher], Tau fibril ThT inconclusive
CC(/C=C/c1ccco1)=N\NC(=O)COc1ccc(C)c(C)c1	ALDH1A1 block 3.5µM, Tau fibril FP inconclusive, Tau fibril ThT inconclusive (no result: HPGD inh)
CC(C)(C)NC(=O)COC(=O)c1cc(S(=O)(=O)N2CCCCC2)ccc1N1CCOCC1	none
COc1ccc(CC(=O)Nc2ccc(-c3nc4ccccc4s3)c(C)c2)cc1OC	Tau fibril ThT inconclusive (no result: ALDH1A1 block, HPGD inh, NPSR antagonist)
